Here are results for 13 molecules from the supplement of paper PMC7184167.

Counter-ions that a name gives are not always drawn.

The experiment concerns replication-induced senescent mouse newborn dermal fibroblasts (NBF). The experiment in a line: relative cell viability of senescent cells (fraction); higher = less killing of senescent cells. Conditions: 1 µM; 3 days. How it is done:
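Replication-induced senescent newborn mouse skin fibroblasts (NBFs) in 24-well plates were treated with a Selleck FDA-approved drug library at 1 µM for 3 days.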
Regarding `CN(C)[C@@H]1C(=O)C(C(N)=O)=C(O)[C@@]2(O)C(=O)C3=C(O)c4c(O)cccc4[C@@](C)(O)[C@H]3[C@H](O)[C@@H]12` [Oxytetracycline (Terramycin)], the relative cell viability was determined as 1.01.
For `CCC1(c2ccc(N)cc2)CCC(=O)NC1=O` (stereo not drawn) [Aminoglutethimide], the relative cell viability was 0.889.
Molecule `CN1[C@@H]2C[C@@H](OC(=O)[C@H](CO)c3ccccc3)C[C@H]1[C@@H]1O[C@@H]12` [Scopolamine HBr] yielded a relative cell viability of 1.03.
The molecule `Cn1cc(C2=C(c3cn(C4CCN(Cc5ccccn5)CC4)c4ccccc34)C(=O)NC2=O)c2ccccc21` came in with a relative cell viability of 0.523.
In turn, `C[C@]12CC[C@H]3[C@@H](CC[C@@]45O[C@@H]4C(O)=C(C#N)C[C@]35C)[C@@H]1CC[C@@H]2O` [Trilostane] gave a relative cell viability of 0.778.
Take `C=C1C[C@@H]2[C@H](CC[C@]3(C)C(=O)CC[C@@H]23)[C@@]2(C)C=CC(=O)C=C12` [Exemestane]: the relative cell viability is 1.08.
With `COc1ccc(C(CN(C)C)C2(O)CCCCC2)cc1` (stereo not drawn) [Venlafaxine HCl], the relative cell viability amounted to 1.03.
The value for `CC(O)(CS(=O)(=O)c1ccc(F)cc1)C(=O)Nc1ccc(C#N)c(C(F)(F)F)c1` (stereo not drawn) [Bicalutamide] was 0.913.
The molecule `CN1c2ccccc2C(NCCCCCCC(=O)O)c2ccc(Cl)cc2S1(=O)=O` (stereo not drawn) [Tianeptine sodium] gave a relative cell viability of 0.946.
The value for `C[C@]12Cc3c[nH]nc3C[C@@H]1CC[C@@H]1[C@@H]2CC[C@@]2(C)[C@H]1CC[C@]2(C)O` [Stanozolol] was 0.136; that for `CN(C)C(=O)Oc1ccc[n+](C)c1` [Pyridostigmine Bromide] was 1.19; that for `COc1cc2c(cc1OC)C1CC(=O)C(CC(C)C)CN1CC2` (stereo not drawn) [Tetrabenazine (Xenazine)] was 1.04.
The molecule `Cn1c(CCCC(=O)O)nc2cc(N(CCCl)CCCl)ccc21` [Bendamustine HCl] gave a relative cell viability of 0.999.
